Measured values as given in PubChem BioAssay AID1159580 (chemical genetic matrix, 2015).
Values joined by “and” are separate entries in the source; they are usually repeats but may differ in a detail not shown here. Equal values may be shown once. About 2,000 (36%) of roughly 5,500 compounds were called active. Not shown: some 18% with an inconclusive outcome. No stated cut-off is given here; in the data, active means normalized growth mostly below about 0.91 (no sharp cut-off); inconclusive means no clear call, values can overlap the other calls; inactive means mostly above about 0.92. Some of the results follow.

Assay: chemical genetic growth profiling, strain panel (AID 1159580);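 further: tested at 20 µM; growth read once vehicle control cultures reached saturation at 30 °C; 1 = growth at the plate median or of vehicle wells; lower values mean less growth of the strain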
Settings: S. cerevisiae deletion strains, growth OD

Measured: normalized growth

O=c1ccc2cc(O[C@@H]3O[C@H](CO)[C@@H](O)[C@H](O)[C@H]3O)c(O)cc2o1
inactive: locus YAL013W, strain DEP1, hits give low values 1.04 | locus YAL021C, strain ccr4, hits give low values 0.991 | locus YAL026C, strain drs2, hits give low values 0.997 | locus YAL030W, strain snc1, hits give low values 0.971 | locus YBL061C, strain skt5, hits give low values 0.972 | locus YBR009C, strain hhf1, hits give low values 1.01 | locus YBR021W, strain FUR4, hits give low values 1.06 | locus YBR023C, strain chs3, hits give low values 0.983 | locus YBR171W, strain sec66, hits give low values 0.956 | locus YBR229C, strain ROT2, hits give low values 1.02 | locus YBR231C, strain swc5, hits give low values 0.982 | locus YBR279W, strain paf1, hits give low values 0.988 | locus YCL011C, strain gbp2, hits give low values 0.99 | locus YCL016C, strain dcc1, hits give low values 0.999 | locus YCL029C, strain bik1, hits give low values 0.998 | locus YCL061C, strain MRC1, hits give low values 0.983 | locus YCL069W, strain vba3, hits give low values 0.977 | locus YCR088W, strain abp1, hits give low values 0.978 | locus YDL005C, strain med2, hits give low values 0.958 | locus YDL035C, strain GPR1, hits give low values 1.04 | locus YDL040C, strain nat1, hits give low values 0.976 | locus YDL074C, strain BRE1, hits give low values 1.02 | locus YDL101C, strain DUN1, hits give low values 1.01 | locus YDL134C, strain PPH21, hits give low values 1.02 | locus YDL185W, strain tfp1, hits give low values 1 | locus YDL192W, strain arf1, hits give low values 0.991 | locus YDR001C, strain nth1, hits give low values 0.987 | locus YDR069C, strain doa4, hits give low values 0.977 | locus YDR101C, strain arx1, hits give low values 0.995 | locus YDR137W, strain rgp1, hits give low values 1 | locus YDR159W, strain sac3, hits give low values 0.978 | locus YDR162C, strain NBP2, hits give low values 1.04 | locus YDR195W, strain ref2 0.875 | locus YDR297W, strain sur2, hits give low values 0.988 | locus YDR318W, strain mcm21, hits give low values 0.999 | locus YDR334W, strain swr1, hits give low values 0.982 | locus YDR335W, strain msn5, hits give low values 0.995 | locus YDR388W, hits give low values 0.986 | locus YDR392W, strain spt3, hits give low values 1.02 | locus YDR502C, strain sam2, hits give low values 0.993 | locus YEL003W, strain gim4, hits give low values 0.986 | locus YEL037C, strain rad23, hits give low values 0.982 | locus YEL061C, strain CIN8 (second series), hits give low values 0.974 | locus YEL061C, strain CIN8, hits give low values 1.01 | locus YER015W, strain faa2, hits give low values 0.992 | locus YER016W, strain bim1, hits give low values 0.983 | locus YER110C, hits give low values 0.99 | locus YER111C, strain swi4, hits give low values 0.961 | locus YER155C, strain BEM2 (second series), hits give low values 0.927 | locus YER155C, strain BEM2, hits give low values 1 | locus YER167W, strain BCK2, hits give low values 1.02 | locus YFR010W, strain ubp6, hits give low values 0.974 | locus YGL078C, strain dbp3, hits give low values 0.997 | locus YGL086W, strain mad1, hits give low values 0.979 | locus YGL167C, strain pmr1, hits give low values 0.964 | locus YGL173C, strain kem1, hits give low values 0.977 | locus YGL227W, strain vid30, hits give low values 0.981 | locus YGL240W, strain doc1, hits give low values 0.981 | locus YGL248W, strain PDE1, hits give low values 1.03 | locus YGL253W, strain hxk2, hits give low values 0.994 | locus YGR135W, strain pre9, hits give low values 0.995 | locus YGR252W, strain gcn5, hits give low values 0.997 | locus YHR013C, strain ard1, hits give low values 0.963 | locus YHR027C, strain rpn1, hits give low values 0.978 | locus YHR030C, strain SLT2, hits give low values 1.01 and 1.03 | locus YHR079C, strain IRE1 (second series), hits give low values 0.99 | locus YHR079C, strain IRE1, hits give low values 1.02 | locus YHR094C, strain hxt1, hits give low values 0.995 | locus YHR129C, strain ARP1, hits give low values 1.02 | locus YHR142W, strain chs7, hits give low values 0.982 | locus YHR200W, strain rpn10, hits give low values 0.999 | locus YIL066C, strain RNR3, hits give low values 1.05 | locus YIL073C, strain SPO22, hits give low values 1.02 | locus YIL125W, strain kgd1, hits give low values 0.995 | locus YIR030C, strain dcg1, hits give low values 0.986 | locus YJL092W, strain hpr5, hits give low values 0.994 | locus YJL095W, strain BCK1 (second series), hits give low values 0.973 | locus YJL095W, strain BCK1, hits give low values 1.01 and 1.02 | locus YJL115W, strain asf1, hits give low values 0.971 | locus YJL129C, strain trk1, hits give low values 0.993 | locus YJL134W, strain LCB3, hits give low values 1.01 | locus YJL154C, strain vps35, hits give low values 0.98 | locus YJL164C, strain tpk1, hits give low values 0.991 | locus YJL166W, strain qcr8, hits give low values 0.962 | locus YJL168C, strain set2, hits give low values 0.987 | locus YJL187C, strain SWE1 (second series), hits give low values 1.01 | locus YJR043C, strain POL32, hits give low values 1.04 | locus YJR066W, strain TOR1, hits give low values 0.954 | locus YKL009W, strain mrt4, hits give low values 0.978 | locus YKL068W, hits give low values 1 | locus YKL085W, strain MDH1 (second series), hits give low values 0.996 | locus YKL085W, strain MDH1, hits give low values 0.996 | locus YKL160W, strain elf1, hits give low values 0.992 | locus YKR001C, strain vps1, hits give low values 0.983 | locus YKR026C, strain gcn3, hits give low values 0.964 | locus YKR091W, strain srl3, hits give low values 0.971 | locus YLL001W, strain dnm1, hits give low values 0.962 | locus YLL026W, hits give low values 0.988 | locus YLL041C, strain sdh2, hits give low values 0.971 | locus YLR027C, strain aat2, hits give low values 0.983 | locus YLR039C, strain RIC1, hits give low values 1.03 | locus YLR058C, strain SHM2, hits give low values 1.02 | locus YLR102C, strain apc9, hits give low values 1 | locus YLR113W, strain HOG1, hits give low values 1.01 | locus YLR221C, strain rsa3, hits give low values 1.03 | locus YLR258W, strain gsy2, hits give low values 0.973 | locus YLR262C, strain YPT6 (second series), hits give low values 0.955 | locus YLR262C, strain YPT6, hits give low values 1.08 | locus YLR268W, strain sec22, hits give low values 0.989 | locus YLR320W, strain mms22, hits give low values 0.984 | locus YLR330W, strain CHS5, hits give low values 1.02 | locus YLR342W, strain FKS1 (second series), hits give low values 1.03 | locus YLR342W, strain FKS1, hits give low values 0.973 | locus YLR357W, strain rsc2, hits give low values 0.96 | locus YLR370C, strain arc18, hits give low values 0.989 | locus YLR371W, strain rom2, hits give low values 0.993 | locus YLR384C, strain iki3, hits give low values 0.97 | locus YLR418C, strain cdc73, hits give low values 1.03 | locus YML016C, strain PPZ1, hits give low values 1.02 | locus YML032C, strain rad52, hits give low values 1.01 | locus YML120C, strain ndi1, hits give low values 0.978 | locus YML124C, strain tub3, hits give low values 0.991 | locus YMR058W, strain fet3, hits give low values 0.978 | locus YMR078C, strain ctf18, hits give low values 0.99 | locus YMR125W, strain sto1, hits give low values 0.97 | locus YMR129W, hits give low values 0.991 | locus YMR205C, strain PFK2, hits give low values 0.962 | locus YMR223W, strain ubp8, hits give low values 0.99 | locus YMR231W, strain pep5, hits give low values 0.971 | locus YMR307W, strain GAS1, hits give low values 1.09 | locus YNL067W, strain RPL9B, hits give low values 1.01 | locus YNL071W, strain lat1, hits give low values 0.993 | locus YNL128W, strain TEP1, hits give low values 1.03 | locus YNL183C, strain NPR1, hits give low values 0.962 | locus YNL209W, strain ssb2, hits give low values 0.993 | locus YNL233W, strain BNI4, hits give low values 1.01 | locus YNL248C, strain rpa49, hits give low values 1.01 | locus YNL250W, strain rad50, hits give low values 1.02 | locus YNL271C, strain bni1, hits give low values 0.993 | locus YNL298W, strain CLA4, hits give low values 0.985 | locus YNL307C, strain MCK1, hits give low values 1 | locus YNL322C, strain KRE1 (second series), hits give low values 0.947 | locus YNR049C, strain mso1, hits give low values 0.973 | locus YNR052C, strain pop2, hits give low values 0.994 | locus YOL012C, strain htz1 0.76 | locus YOL147C, strain pex11, hits give low values 0.996 | locus YOR001W, strain rrp6, hits give low values 0.987 | locus YOR061W, strain CKA2, hits give low values 1.02 | locus YOR069W, strain VPS5, hits give low values 1.01 | locus YOR070C, strain gyp1, hits give low values 0.981 | locus YOR080W, strain dia2, hits give low values 0.948 | locus YOR083W, strain WHI5, hits give low values 0.981 | locus YOR106W, strain vam3, hits give low values 0.97 | locus YOR136W, strain idh2, hits give low values 0.991 | locus YOR144C, strain elg1, hits give low values 0.999 | locus YOR184W, strain ser1, hits give low values 0.997 | locus YOR231W, strain MKK1, hits give low values 1.04 | locus YOR265W, strain rbl2, hits give low values 0.984 | locus YOR270C, strain vph1, hits give low values 1 | locus YOR290C, strain snf2, hits give low values 1 | locus YOR316C, strain cot1, hits give low values 0.991 | locus YPL051W, strain arl3, hits give low values 0.99 | locus YPL078C, strain atp4, hits give low values 0.962 | locus YPL106C, strain sse1, hits give low values 0.962 | locus YPL240C, strain hsp82, hits give low values 0.968 | locus YPL241C, strain CIN2, hits give low values 1.01 | locus YPL256C, strain CLN2, hits give low values 1.02 | locus YPR119W, strain clb2, hits give low values 0.99 | locus YPR141C, strain kar3, hits give low values 0.996 | locus YPR163C, strain tif3, hits give low values 0.987 | locus YPR167C, strain met16, hits give low values 0.986 | strain wtn01, hits give low values 0.997
